# From the supplement of paper PMC7156485
# Structures can show the parent of a compound that is named as a salt.
# Assays:
# Details in all cases: concentration: 10 µM; 24 h
# HCC1569 [1] = test: cell number relative to DMSO (% of DMSO); higher = more cells (less growth inhibition / toxicity)
# Method in brief: (§1)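 After 24 h at 37 °C with compounds at 10 µM, in triplicate, HCC1569 and TDF cells were fixed with 3.7% formaldehyde. Immunostaining used a rabbit anti-H1.0 antibody and an AlexaFluor 647 secondary, with DAPI, and six fields per well were imaged at ×10. H1.0 nuclear intensity or cell number is presented as percent of the plate control, from the median of replicates, with HCC1569 values smoothed for positional effects.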
# TDF [2] = test: as above
# Method in brief: as §1
# TDF [3] = test: H1.0 immunofluorescence intensity relative to DMSO (% of DMSO); higher = stronger H1.0 induction, active = 120 or more
# Method in brief: as §1
# HCC1569 [4] = test: H1.0 immunofluorescence intensity relative to DMSO (% of DMSO); higher = stronger H1.0 induction, active = 140 or more
# Method in brief: as §1
# 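Throughout, for H1.0 immunofluorescence intensity relative to DMSO: TDF is a line of transformed human dermal fibroblasts of mesenchymal origin.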
# 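Throughout, for cell number relative to DMSO: TDF denotes transformed human dermal fibroblasts of mesenchymal origin.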
smiles,measurement,setting,value
CC(C)N(CCC(C(N)=O)(c1ccccc1)c1ccccn1)C(C)C (stereo not given) [Disopyramide],cell number,HCC1569 [1],99.8
same,cell number,TDF [2],106
same,H1.0 immunofluorescence intensity,TDF [3],103 (inactive)
same,H1.0 immunofluorescence intensity,HCC1569 [4],98.5 (inactive)
"c1cc2c(cc1C1OCC3C(c4ccc5c(c4)OCO5)OCC13)OCO2 (single isomer, unassigned; (-)) [(-)-Asarinin]",cell number,HCC1569 [1],98.4
same,cell number,TDF [2],99.2
same,H1.0 immunofluorescence intensity,TDF [3],101 (inactive)
same,H1.0 immunofluorescence intensity,HCC1569 [4],88.6 (inactive)
COc1cc2c3cc1Oc1c(OO)c(OC)cc4c1C(Cc1ccc(cc1)Oc1cc(ccc1O)CC3N(C)CC2)N(C)CC4.O=S(=O)(O)O (stereo not given) [Oxyacanthine sulfate],cell number,HCC1569 [1],55.6
same,cell number,TDF [2],11.7
same,H1.0 immunofluorescence intensity,TDF [3],186 (active)
same,H1.0 immunofluorescence intensity,HCC1569 [4],148 (active)
CC(C)(C)c1cc(C=C(C#N)C#N)cc(C(C)(C)C)c1O [Tyrphostin A9],cell number,HCC1569 [1],54.6
same,cell number,TDF [2],47
same,H1.0 immunofluorescence intensity,TDF [3],117 (inactive)
same,H1.0 immunofluorescence intensity,HCC1569 [4],87.7 (inactive)
"CN1CC(CO)CC2c3cccc4[nH]cc(c34)CC21 (stereo not given) [9,10-Dihydrolysergol]",cell number,HCC1569 [1],96.5
same,cell number,TDF [2],98.2
same,H1.0 immunofluorescence intensity,TDF [3],102 (inactive)
same,H1.0 immunofluorescence intensity,HCC1569 [4],92.7 (inactive)
O=C1NCN(c2ccccc2)C12CCN(CC1COc3ccccc3O1)CC2 (stereo not given) [Spiroxatrine],cell number,HCC1569 [1],98.9
same,cell number,TDF [2],105
same,H1.0 immunofluorescence intensity,TDF [3],101 (inactive)
same,H1.0 immunofluorescence intensity,HCC1569 [4],97.4 (inactive)
O=C1C=CC(=O)C=C1 [p-Benzoquinone],cell number,HCC1569 [1],100
same,cell number,TDF [2],99.8
same,H1.0 immunofluorescence intensity,TDF [3],93.1 (inactive)
same,H1.0 immunofluorescence intensity,HCC1569 [4],93.3 (inactive)
CC(N)c1cccc(Cl)c1Cl.Cl (racemic),cell number,HCC1569 [1],100
same,cell number,TDF [2],94.2
same,H1.0 immunofluorescence intensity,TDF [3],102 (inactive)
same,H1.0 immunofluorescence intensity,HCC1569 [4],101 (inactive)
CN1CC(NS(=O)(=O)N(C)C)CC2c3cccc4c3c(cn4C)CC21 (stereo not given) [Mesulergine],cell number,HCC1569 [1],100
same,cell number,TDF [2],103
same,H1.0 immunofluorescence intensity,TDF [3],93.4 (inactive)
same,H1.0 immunofluorescence intensity,HCC1569 [4],120 (inactive)
NC(CCCCCP(=O)(O)O)C(=O)O (stereo not drawn) [D(-)-2-Amino-7-phosphonoheptanoic acid],cell number,HCC1569 [1],99.9
same,cell number,TDF [2],95.2
same,H1.0 immunofluorescence intensity,TDF [3],97.7 (inactive)
same,H1.0 immunofluorescence intensity,HCC1569 [4],99.2 (inactive)
Br.C=CCN1CCc2cccc3c2C1Cc1ccc(O)c(O)c1-3 (stereo not drawn) [R(-)-N-Allylnorapomorphine hydrobromide],cell number,HCC1569 [1],84.8
same,cell number,TDF [2],85.6
same,H1.0 immunofluorescence intensity,TDF [3],104 (inactive)
same,H1.0 immunofluorescence intensity,HCC1569 [4],110 (inactive)
CCCN1CC(CSC)CC2c3cccc4[nH]cc(c34)CC21.CS(=O)(=O)O (stereo not given) [Pergolide mesylate],cell number,HCC1569 [1],95.8
same,cell number,TDF [2],102
same,H1.0 immunofluorescence intensity,TDF [3],93.3 (inactive)
same,H1.0 immunofluorescence intensity,HCC1569 [4],112 (inactive)
S=C(NC1CCCCC1)N1CCC(c2cnc[nH]2)CC1 [Thioperamide maleate],cell number,HCC1569 [1],104
same,cell number,TDF [2],100
same,H1.0 immunofluorescence intensity,TDF [3],99.8 (inactive)
same,H1.0 immunofluorescence intensity,HCC1569 [4],94.7 (inactive)
C1CCc2nnnn2CC1 [Pentylenetetrazole],cell number,HCC1569 [1],102
same,cell number,TDF [2],113
same,H1.0 immunofluorescence intensity,TDF [3],99 (inactive)
same,H1.0 immunofluorescence intensity,HCC1569 [4],98.1 (inactive)
COC1C=C2CCN(C)C2C2c3cc4c(cc3C(=O)OC12)OCO4.O=[N+]([O-])O (stereo not given) [Ungerine nitrate],cell number,HCC1569 [1],100
same,cell number,TDF [2],107
same,H1.0 immunofluorescence intensity,TDF [3],96.5 (inactive)
same,H1.0 immunofluorescence intensity,HCC1569 [4],88.8 (inactive)
CC1CC=CC2C3OC3(C)C(C)C3C(Cc4ccccc4)NC(=O)C23OC(=O)OC=CC(C)(O)C1=O (stereo not given) [Cytochalasin E],cell number,HCC1569 [1],63.3
same,cell number,TDF [2],32.4
same,H1.0 immunofluorescence intensity,TDF [3],226 (active)
same,H1.0 immunofluorescence intensity,HCC1569 [4],247 (active)
"CC1OC(C[N+](C)(C)C)CC1O.[Cl-] (single isomer, unassigned; (+)) [(+)-Muscarine chloride]",cell number,HCC1569 [1],106
same,cell number,TDF [2],116
same,H1.0 immunofluorescence intensity,TDF [3],93 (inactive)
same,H1.0 immunofluorescence intensity,HCC1569 [4],83.8 (inactive)
Oc1ccc2c3c1OC1C(O)CCC4(O)C(C2)N(CC2CCC2)CCC314 (stereo not given) [Nalbuphine],cell number,HCC1569 [1],105
same,cell number,TDF [2],105
same,H1.0 immunofluorescence intensity,TDF [3],89.2 (inactive)
same,H1.0 immunofluorescence intensity,HCC1569 [4],104 (inactive)
"CCCN1CCOC2c3cc(O)ccc3OCC21.Cl (stereo not drawn) [S(+)-PD 128,907 hydrochloride]",cell number,HCC1569 [1],103
same,cell number,TDF [2],104
same,H1.0 immunofluorescence intensity,TDF [3],93.3 (inactive)
same,H1.0 immunofluorescence intensity,HCC1569 [4],100 (inactive)
"Br.CN1C2CC(OC(=O)C(CO)c3ccccc3)CC1C1OC12 (single isomer, unassigned; (-)) [(-)-Scopolamine hydrobromide]",cell number,HCC1569 [1],100
same,cell number,TDF [2],104
same,H1.0 immunofluorescence intensity,TDF [3],97.6 (inactive)
same,H1.0 immunofluorescence intensity,HCC1569 [4],103 (inactive)
CC1=C(C)C(=O)C(CCC(C)(O)CCCC(C)CCCC(C)CCCC(C)C)=C(C)C1=O (racemic),cell number,HCC1569 [1],99
same,cell number,TDF [2],104
same,H1.0 immunofluorescence intensity,TDF [3],98.7 (inactive)
same,H1.0 immunofluorescence intensity,HCC1569 [4],101 (inactive)
CC1OC(C[N+](C)(C)C)CS1.[I-] (stereo not given) [OXA-22 iodide],cell number,HCC1569 [1],99.8
same,cell number,TDF [2],116
same,H1.0 immunofluorescence intensity,TDF [3],97.2 (inactive)
same,H1.0 immunofluorescence intensity,HCC1569 [4],95.2 (inactive)
C=CCN1CCC23c4c5ccc(O)c4OC2C(=NN=C2CCC4(O)C6Cc7ccc(O)c8c7C4(CCN6CC=C)C2O8)CCC3(O)C1C5 (stereo not given) [Naloxonazine],cell number,HCC1569 [1],99.6
same,cell number,TDF [2],89
same,H1.0 immunofluorescence intensity,TDF [3],105 (inactive)
same,H1.0 immunofluorescence intensity,HCC1569 [4],117 (inactive)
C[N+](C)(C)CCCCCCCCCC[N+](C)(C)C [Decamethonium],cell number,HCC1569 [1],105
same,cell number,TDF [2],118
same,H1.0 immunofluorescence intensity,TDF [3],91 (inactive)
same,H1.0 immunofluorescence intensity,HCC1569 [4],102 (inactive)
"NCCN(CCN)N(O)N=O [1,1-bis(2-aminoethyl)-2-hydroxy-3-oxotriazane]",cell number,HCC1569 [1],99.5
same,cell number,TDF [2],97.5
same,H1.0 immunofluorescence intensity,TDF [3],93.1 (inactive)
same,H1.0 immunofluorescence intensity,HCC1569 [4],95 (inactive)
